# Shown are actives, neighbours in structure and some others; about 19% of the full set was active somewhere.
# DT40 TDP1 CPT = growth inhibition of DT40 Tdp1-/-;hTDP1 cells with camptothecin (screen for TDP1 inhibitors) | chicken DT40 Tdp1-/-;hTDP1 cells + 20 nM CPT, ATP luminescence, 48 h | Potency, µM (highest dose often 46.2 µM), without a hit: top-dose activity change, negative = growth inhibition, hits mostly inhibitors | 420,000 compounds, 12% hits | AID 686979; also: potency is read from the fitted curve at half-maximal effect; nearly all actives have a fitted effect of over 55% in size
#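 Cell growth measured by CellTiter-Glo luminescence after a minimum 48 h, 37 C compound exposure with 20 nM CPT in Tdp1-knockout DT40 cells stably expressing hTDP1, seeded 400/well; qHTS titration format.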
# IL1B secr inh = inflammasome signaling inhibition, IL-1 beta readout. THP-1 LPS/ATP IL-1B secretion, AlphaLISA, 16 h; stronger effect = lower value. activity change, % at 57.5 µM. 360,000 compounds, 4.7% hits; in the data active = activity change below about -50%; inconclusive = mostly about -30% to -49%
#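 THP-1 cells pretreated 1 hr with compounds (up to 57.5 uM final), then stimulated with LPS (250 ng/mL final) plus ATP (1.25 mM final); secreted IL-1B measured by AlphaLISA after 16 hr, decreased signal indicating inhibition.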
# ELG1 repair inh = ELG1-dependent DNA repair inhibition; HEK293T ELG1-luciferase reporter, luminescence, 16 h; DNA damage induced by 5-fluorouridine; Potency, µM (titrated, usually from 46.1 µM), without a hit: top-dose activity change, negative = inhibition, hits mostly inhibitors; 330,000 compounds, 2.3% hits; AID 504467; also: potency is read from the fitted curve at half-maximal effect; nearly all actives have a fitted effect of over 55% in size
#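 Reporter activity after DNA damage by 5-fluorouridine is monitored. Compound-treated cells incubate 16 hr at 37 °C, then ONE-Glo is added for 30 min before luminescence reading.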
# HT1080 IDH1KD tx = toxicity to HT-1080 IDH1 knockdown cells (counter line). HT-1080 IDH1 knockdown viability, ATP luminescence, 48 h. Potency, µM (highest dose often 46.1 µM), for inactives: top-dose activity, negative = toxicity, hits mostly cytotoxic. 360,000 compounds, 2% hits. AID 686971;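 also: potency is read from the fitted curve at half-maximal effect; 0% = DMSO wells and -100% = cell-free medium wells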
#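 Using the IDH1-knockdown HT-1080 line run in the same batch and compound series as the NT line, viability after 48 h at 37 °C was determined by CellTiter-Glo luminescence and expressed as % activity.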
# HT1080NT lethal = kills 2HG-producing HT-1080-NT fibrosarcoma cells | HT-1080-NT fibrosarcoma viability, CellTiter-Glo ATP luminescence, 48 h | Potency, µM (titrated, usually from 46.1 µM), for the others: at the top dose activity, negative = less viability, hits mostly cytotoxic | 360,000 compounds, 1.6% hits | AID 686970;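 also: NT is the 2HG producing partner of a matched IDH1 knockdown line; potency is read from the fitted curve at half-maximal effect; 0% = DMSO-treated cells and -100% = media-only wells without cells; nearly all actives have a fitted effect of over 55% in size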
#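 Toxicity toward the 2HG-producing NT line was scored as %Activity, normalised to DMSO and no-cell wells, from CellTiter-Glo luminescence after 48 hours' treatment.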
# DT40 TDP1 no CPT = qHTS for Inhibitors of human tyrosyl-DNA phosphodiesterase 1 (TDP1): qHTS in cells in absence of CPT | DT40 Tdp1-/- hTDP1 cells, no CPT, ATP luminescence, 48 h | Potency, µM (highest dose often 46.2 µM), for the others: top-dose activity change, negative = growth inhibition, hits mostly inhibitors | 420,000 compounds, 15% hits | AID 686978, 2013; also: potency is read from the fitted curve at half-maximal effect; nearly all actives have a fitted effect of over 55% in size
#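 Luminescent ATP content (CellTiter-Glo) served as the growth readout. Knockout chicken DT40 cells expressing human TDP1 were exposed to compounds without camptothecin for a minimum 48 hr at 37 °C.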
# The depositor's hits bear a star; i = inactive; ? = inconclusive; . = not tested or not shown; ! = not active in a repeat; [ ] = dose if it differs, or a comment. Unless noted, calls follow the shape of the dose curve; as a rule, active = well fitted curve in the direction sought with a large enough effect; inconclusive = small, poorly fitted or top-dose-only effect, or another doubt; inactive = no such curve, though single readings can be large; an effect the other way counts as inactive or inconclusive. Unless noted, % is scaled to controls: 0 for no effect and ±100 for the full control effect.
SMILES,DT40 TDP1 CPT,IL1B secr inh,ELG1 repair inh,HT1080 IDH1KD tx,HT1080NT lethal,DT40 TDP1 no CPT
Cc1cc(C)c2oc(-c3cccc(NC(=O)COc4ccccc4Cl)c3C)nc2c1,-22%,.,.,.,.,?
C[C@H](CO)N1C[C@H](C)[C@@H](CN(C)Cc2ccccc2)Oc2ccc(NC(=O)Cn3cnnn3)cc2C1=O,16%,17,9%,8%,15%,-3%
Cc1cc(C)c(S(=O)(=O)Nc2ccc(N(C)C)cc2)c(C)c1-n1cnnn1,29µM*,-16,20%,-17%,-10%,16µM*
O=C(Nc1ccc2c(c1)OCO2)c1ccc2c(c1)OCO2,?,i,?,0%,-7%,?
O=C(NN1C(=O)NC2(CCCCC2)C1=O)c1ccc(-c2ccc([N+](=O)[O-])cc2)o1,21µM*,-7,-4%,-8%,-2%,21µM*
COc1cc2cc(CN(C(=O)Nc3ccccc3)C3CCCC3)c(=O)[nH]c2cc1OC,-14%,?,?,-7%,0%,-23%
Cc1ccccc1N=Nc1c(O)n(C)c2ccccc12,?,19,6%,-8%,3%,23µM*
COc1ccc(-c2nnc(SCC(=O)N(Cc3ccccc3)C(C)(C)C)o2)cc1OC,23µM*,?,-1%,-21%,-19%,13µM*
COc1cccc(-c2nc(N3CCN(Cc4ccccc4)CC3)c3ccccc3n2)c1O,?,34,?,-3%,0%,16µM*
CC(C)CC(=O)NC(=S)Nc1ccc(S(=O)(=O)NC(C)(C)C)cc1,?,-6,-28%,-12%,-15%,23µM*
COc1cc(NC(=O)c2ccc(C)cc2)c(OC)cc1NC(=O)CN1CCCCC1,21µM*,?,?,?,?,29µM*
O=C(N/N=C/c1ccc(Br)s1)c1c[nH]c2ccccc12,?,-81*,?,-25%,-6%,?
CCn1nc(C)c(CNC(=O)CC2C(=O)NCCN2CC(C)(C)C)c1C (configuration not stated),1%,13,4%,3%,7%,24%
CC(Oc1ccc(Cl)cc1Cl)c1nc(-c2ccc(NC(=O)c3ccco3)cc2)no1 (configuration not stated),23µM*,-11,?,-21%,-10%,16µM*
OCCCNc1ncnc2oc(-c3ccccc3)c(-c3ccccc3)c12,?,-24,?,?,?,16µM*
CCc1nc2ccc(C(=O)NCCCn3ccnc3)cn2c1N(C)Cc1ccc(Cl)cc1,-7%,-2,.,17%,-2%,3%
Cc1ccccc1C(=O)N1CCC(C(=O)N2CCN(S(=O)(=O)c3ccccc3F)CC2)CC1,?,-4,?,16%,-11%,-25%
COc1ccc(/C=C(/C#N)c2nc(-c3cc4ccccc4oc3=O)cs2)cc1,?,.,.,.,.,15µM*
Cc1cccc(C)c1NC(=O)CSCc1cnn(-c2ccccc2)c1-n1cccc1,10µM*,.,.,.,.,10µM*
O=S(=O)(/N=S1\CC=CCN1S(=O)(=O)c1ccccc1)c1ccccc1 (configuration not stated),?,-86*,.,?,?,21µM*
CCc1ccccc1NC(=O)C1CCN(c2cnccn2)CC1,10%,-2,0%,0%,-1%,-5%
CCOc1ccc(CN(C(=O)c2cccs2)C2CCS(=O)(=O)C2)cc1 (configuration not stated),-15%,23,7%,4%,-10%,0%
CCOc1ccc(Nc2nc(Cc3nnc(SCC(=O)c4ccc(C)c(C)c4)o3)cs2)cc1,29µM*,14,23µM*,?,?,16µM*
C=CCNCCOCCOc1ccc(Cl)cc1C(C)(C)C,18µM*,-53*,8%,-14%,-2%,26µM*
Cc1ccc(C(=O)Nc2nnc(SCc3cc(=O)n4ccc(C)cc4n3)s2)cc1,5%,.,.,.,.,-15%
SMILES,DT40 TDP1 CPT,IL1B secr inh,ELG1 repair inh,HT1080 IDH1KD tx,HT1080NT lethal,DT40 TDP1 no CPT
CCc1ccc2oc(C(=O)Nc3cc(Cl)ccc3OC)cc(=O)c2c1,-1%,.,.,.,.,8%
CCOc1ccc(N2C(=O)CC(Sc3ncccn3)C2=O)cc1 (configuration not stated),18µM*,8,7%,22%,15%,?
COc1cccc(NC2=Nc3cccc4cccc2c34)c1,-29%,-4,?,-11%,6%,?
C=CCOc1ccccc1CNc1ccc2[nH]c(=O)[nH]c2c1,?,23,?,4%,5%,21µM*
Fc1ccc(N/N=C/c2ccncc2)c(F)c1,-2%,-4,?,27%,-20%,-21%
Cc1ccc(C(=O)N2CCC(C(=O)c3ccc(F)cc3)CC2)cc1,?,-1,.,-1%,-2%,?
CC(C)(C)C(=O)NC(=S)NNC(=O)C(c1ccccc1)c1ccccc1,4.6µM*,153,-11%,12µM*,18µM*,3.7µM*
CCc1cc2c(NCCC(=O)O)nc(C)nc2s1,-4%,57,-1%,3%,1%,-11%
CN1CCN(C2Cc3cc(F)ccc3Sc3ccc(Cl)cc32)CC1 (configuration not stated),?,?,.,?,-24%,?
CC(Nc1nc(-c2ccccc2F)nc2ccccc12)c1ccccc1 (configuration not stated),-22%,-90*,-15%,-4%,-16%,?
COc1ccc(OC)c(-c2csc(CCn3nc(C)cc3C)n2)c1,-6%,-9,-14%,1%,-2%,-15%
CC(=O)c1cc2c(cc1NS(=O)(=O)c1ccccc1C)OCO2,.,.,-7%,.,.,.
CCCC(=O)N1CCC1(C)C(=O)NS(=O)(=O)c1ccc(C(C)(C)C)cc1 (configuration not stated),-17%,25,.,1%,18%,-5%
COC(=O)C[C@H]1c2cc(C(F)(F)F)ccc2S(=O)(=O)N1C1CCCC1,23µM*,-2,.,-1%,-1%,?
Cc1[nH]c2ccccc2c1C1=CC(=O)C=CC1=O,1.6µM*,-101*,.,21µM*,-13%,1.8µM*
COc1ccc(-c2nc3cnc(OC)nc3n(C)c2=O)cc1,-2%,.,.,.,.,1%

# Screening data (PubChem)
